Reference: PubChem BioAssay (NCATS)
Inconclusive results are not listed. Entries that show only a call come without a potency. Activity calls are given as the source filed them. Unless noted, calls follow the shape of the dose curve; as a rule, active = well fitted curve in the direction sought with a large enough effect; inconclusive = small, poorly fitted or top-dose-only effect, or another doubt; inactive = no such curve, though single readings can be large; an effect the other way counts as inactive or inconclusive.

How the values were obtained:
[1] = HPAF-II 24hr Apoptosis Induction qHTS against the NCATS CANVASS Library (AID 1347356)
Procedure, shortened: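 500 HPAF-II cells/well; compounds in 11-pnt qHTS; 24 h, 37 C/5% CO2; Caspase-Glo 3/7 added, 15 min RT dark; luminescence read. Doxorubicin control.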

[2] = HEK293 18hr Apoptosis Induction qHTS against the NCATS CANVASS Library (AID 1347357)
Procedure, shortened: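 Caspase-Glo 3/7 luminescence (15 min, room temperature) measured apoptosis after an 18-hour, 37 degrees C exposure of HEK293 cells (500 cells/well) to compounds in 11 points.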

[3] = HPAF-II 12hr Apoptosis Induction qHTS against the NCATS CANVASS Library (AID 1347358)
Procedure, shortened: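 Caspase-Glo 3/7 luminescence (DEVD substrate) reports caspase activity in HPAF-II cells after 12 h compound treatment at 37 degrees C. Compounds were tested in an 11-point series. Doxorubicin served as control.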

[4] = HEK293 24hr Apoptosis Induction qHTS against the NCATS CANVASS Library (AID 1347359)
Procedure, shortened: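 HEK293 cells (500/well, DMEM + 10% FBS) were exposed to compounds in an 11-point series for 24 hours at 37 degrees C, then caspase-3/7 activity was read by Caspase-Glo DEVD luciferase luminescence after 15 min.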

[5] = HPAF-II 18hr Apoptosis Induction qHTS against the NCATS CANVASS Library (AID 1347360)
Procedure, shortened: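 Caspase-3/7 activation was measured with luminescent Caspase-Glo 3/7 reagent (15 min, RT) in HPAF-II cancer cells (500 cells/well). Before detection, cells had been treated for 18 h at 37 C with compounds (11 points).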

[6] = target: Luciferin 4-monooxygenase (Photinus pyralis) (UniProt P08659); assay: Firefly luciferase counterscreen qHTS: Assay Interference Panel against the NCATS CANVASS Library (AID 1347363); also: series mostly up to about 57 µM
Procedure, shortened: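 Purified P. pyralis luciferase was added to compounds (11-point series) preincubated 15 min at room temperature with substrate containing 0.013 mM D-luciferin and 0.013 mM ATP; luminescence was read after 5 min.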

[7] = J3T Cancer Cell Toxicity qHTS against the NCATS CANVASS Library (AID 1347371); also: potency is read from the fitted curve at half-maximal effect
Procedure, shortened: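 Dog glioma J3T, 500 cells/well; cpd 11-pt qHTS; 72 hr, 37C/5% CO2; CellTiterGlo ATP luminescence readout.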

[8] = target: Nuclear receptor subfamily 1 group I member 3 (Homo sapiens) (UniProt Q14994); assay: qHTS for Constitutive Androstane Receptor (CAR) Agonist screened against the NCATS CANVASS Library (AID 1347373);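 also: every well also contained 1.5 µM PK11195 alongside the test compound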; also: potency is read from the fitted curve at half-maximal effect
Procedure, shortened: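 Luciferase read-out (ONE-Glo, 30 min RT) of CYP2B6-2.2kb promoter activity in double-stable HepG2-hCAR cells after 24hr compound exposure with 1.5uM PK11195 present; viability measured first by CellTiter-Fluor.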

[9] = qHTS for Hypoxia signaling pathway (HIF-1) agonists against the NCATS CANVASS Library (AID 1347375)
Procedure, shortened: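 Read-out: beta-lactamase FRET (CCF4-AM, ex 405, em 460 and 530 nm) after 2 h at room temperature. ME-180 cells stably carrying HRE-bla were treated 17 h at 37C with compounds in an 11-point concentration series.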

[10] = 10-beta competent E. coli microbial cell viability qHTS against the NCATS CANVASS Library (AID 1347376); also: series mostly up to about 46 µM
Procedure, shortened: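 Luminescence from BacTiter-Glo ATP detection served as the viability read-out; bacteria (0.2 OD) had been incubated overnight at 37C with pin-transferred compounds at 11 concentrations.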

[11] = DH5-alpha competent E. coli microbial cell viability qHTS against the NCATS CANVASS Library (AID 1347377); details: outcome: dose series up to 46.1 µM unless noted
Procedure, shortened: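 Luminescent ATP read-out (BacTiter-Glo, 20 min RT) after overnight 37C culture of DH5-alpha E. coli with compounds; daunomycin control at 0.2 nM–9.2 uM final.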

[12] = qHTS for H2AX Agonists against the NCATS CANVASS Library (AID 1347378); also: potency is read from the fitted curve at half-maximal effect
Procedure, shortened: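 Phospho-H2AX (S139) in CHO-K1 lysates measured by HTRF, reported as 665/615 nm emission ratio after 24 hr antibody incubation at room temperature. Cells were first treated with a compound series for 3 hr at 37C (0.76% DMSO final).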

[13] = Inflammasome Signaling qHTS Counterscreen: IL-1-beta AlphaLISA counterscreen against the NCATS CANVASS Library (AID 1347381);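 also: cell-free check with purified IL-1β in medium and no THP-1 cells; series mostly up to about 57 µM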
Procedure, shortened: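 Here, no cellular stimulation occurs; compounds in an 11-point series meet 4 pg purified IL-1-beta directly. Bead-based AlphaLISA detection follows (1 h acceptor/antibody, then 30 min donor, dark, room temperature), with excitation at 680 nm.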

[14] = Cytotoxicity qHTS for assessment of Hepg2 cells membrane integrity screened against the NCATS CANVASS Library (AID 1347387)
Procedure, shortened: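 LDH release read by fluorescence (560 nm ex/590 nm em) after CytoTox-ONE addition and 10 min RT; signal tracks lysed cells. HepG2, 2000 cells/well, plated overnight; compound 5 hr, 37C, 5% CO2, final 0.59 nM - 46 uM, 11 points.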

[15] = qHTS for activators of dead-cell proteases activity screened against the NCATS CANVASS Library (AID 1347392);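 also: luminescence from protease leaking out of membrane-damaged cells cleaving impermeant substrate; rising signal means more cytotoxicity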
Procedure, shortened: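 Cytotoxicity in HepG2 cells was assessed by released protease cleaving AAF-aminoluciferin, with luminescence as signal. Exposure lasted 5 h at 37C across an 11-point series.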

[16] = qHTS for inhibitors of Rabies Virus screened against the NCATS CANVASS Library (AID 1347402; calls by dose curve; also: series mostly up to about 46 µM)

Chain of Luciferin 4-monooxygenase (Photinus pyralis) (P08659 whole entry, looked up): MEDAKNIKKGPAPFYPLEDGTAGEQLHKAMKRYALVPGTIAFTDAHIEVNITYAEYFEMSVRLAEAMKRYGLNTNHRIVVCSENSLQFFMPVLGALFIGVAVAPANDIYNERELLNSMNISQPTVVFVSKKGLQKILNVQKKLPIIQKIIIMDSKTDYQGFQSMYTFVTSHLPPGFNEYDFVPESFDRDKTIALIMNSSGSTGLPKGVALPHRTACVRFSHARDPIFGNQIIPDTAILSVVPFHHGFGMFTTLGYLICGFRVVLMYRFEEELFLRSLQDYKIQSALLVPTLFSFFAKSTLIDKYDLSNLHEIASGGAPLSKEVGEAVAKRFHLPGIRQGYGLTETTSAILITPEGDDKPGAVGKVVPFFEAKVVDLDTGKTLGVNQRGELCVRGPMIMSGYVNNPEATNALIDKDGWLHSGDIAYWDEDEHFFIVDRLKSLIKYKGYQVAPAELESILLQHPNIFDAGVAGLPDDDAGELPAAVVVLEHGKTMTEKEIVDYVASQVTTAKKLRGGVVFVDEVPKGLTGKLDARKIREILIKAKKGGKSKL
Chain of Nuclear receptor subfamily 1 group I member 3 (Homo sapiens) (Q14994 whole entry, looked up): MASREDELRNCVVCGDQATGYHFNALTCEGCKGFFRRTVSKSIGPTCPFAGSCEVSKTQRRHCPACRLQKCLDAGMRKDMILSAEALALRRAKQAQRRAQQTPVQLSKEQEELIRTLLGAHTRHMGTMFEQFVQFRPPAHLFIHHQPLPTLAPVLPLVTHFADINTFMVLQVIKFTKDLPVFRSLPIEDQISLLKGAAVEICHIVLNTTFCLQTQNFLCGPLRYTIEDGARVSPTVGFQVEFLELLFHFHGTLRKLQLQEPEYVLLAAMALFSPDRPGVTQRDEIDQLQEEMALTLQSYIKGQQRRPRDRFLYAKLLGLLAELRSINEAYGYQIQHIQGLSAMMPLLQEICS

Compound | outcome [1] | outcome [2] | outcome [3] | outcome [4] | outcome [5] | Potency [6] | Potency [7] | Potency [8] | outcome [9] | outcome [10] | outcome [11] | Potency [12] | outcome [13] | outcome [14] | outcome [15] | outcome [16] | activity change, negative = inhibition [16]
C/C=C1/CN2CC[C@@]34c5ccccc5N(C)[C@@H]3[C@@H]2C[C@@H]1[C@H]4C(=O)OC | inactive | inactive | inactive | inactive | inactive | inactive | inactive | inactive | inactive | inactive | inactive | inactive | inactive | inactive | inactive | inactive | 
C=CC(C)(C)[C@@]12C[C@H]3C(=O)N/C(=C/c4cnc[nH]4)C(=O)N3[C@@H]1Nc1ccccc12 | inactive | inactive | inactive | inactive | inactive | inactive | inactive | inactive | inactive | inactive | inactive | inactive | inactive | inactive | inactive | inactive | 
C=C[C@H]1CN2CCc3c([nH]c4cccc(OC)c34)[C@@H]2C[C@@H]1/C(=C\OC)C(=O)OC | inactive | inactive | inactive | inactive | inactive | inactive | inactive | inactive | inactive | inactive | inactive | inactive | inactive | inactive | inactive |  | 
O[C@H]1C=C[C@@]23CCN(Cc4cc5c(cc42)OCO5)[C@@H]3C1 | inactive | inactive | inactive | inactive | inactive | inactive | inactive | inactive | inactive | inactive | inactive | inactive | inactive | inactive | inactive | inactive | 
CO[C@@H](/C=C/CC/C=C/C(=O)O)[C@@H](O)[C@H](C)/C=C(\C)[C@H](O)[C@H](C)C(=O)CCCC1CC(=O)NC(=O)C1 | inactive | inactive | inactive | inactive | inactive | inactive | inactive | inactive | inactive | inactive | inactive | inactive | inactive | inactive | inactive | inactive | 
C1=C2CCCN[C@H]2C2CC1[C@H]1CCCCN1C2 (stereo partly drawn) | inactive | inactive | inactive | inactive | inactive | inactive | inactive | inactive | inactive | inactive | inactive | inactive | inactive | inactive | inactive | inactive | 
CO[C@H]([C@@H](C)[C@H]1O[C@]1(C)C[C@H](C)/C=C/C=C(\C)[C@H]1O[C@@H](CC(=O)O)CC[C@@H]1C)[C@@H](C)O | inactive | inactive | inactive | inactive | inactive | inactive | 0.0209 µM (active) | 0.105 µM (active) | inactive | inactive | inactive | inactive | inactive | inactive | inactive | inactive | 
C/C=C1/CN2CC[C@]34C(=C(C(=O)OC)[C@H]1C[C@H]23)Nc1ccccc14 | inactive | inactive | inactive | inactive | inactive | inactive | inactive | inactive | inactive | inactive | inactive | inactive | inactive | inactive | inactive | inactive | 
COC1C(O)C(C)OC(OC2C(Oc3cccc4c(O)c5c(=O)oc6ccc(C)c7c(=O)oc(c34)c5c67)OC(C)C(O)C2O)C1O (stereo not drawn) | inactive | inactive | inactive | inactive | inactive | inactive | 23.5 µM (active) | inactive |  | inactive | inactive | 27.3 µM (active) | inactive | inactive | inactive | inactive | 
CO[C@@]12c3c(C)cc(O)c4c(=O)occ(c34)C(=O)[C@@H]1[C@]13COC(=O)c4c(O)cc(C)c(c41)C(=O)[C@H]2[C@@H]3OC(C)=O | inactive | inactive | inactive | inactive | inactive | inactive | inactive | inactive | inactive | inactive | inactive | inactive | inactive | inactive | inactive | inactive | 
COC1=C(C2=C(OC)C(=O)c3cc4c(c(O)c3C2=O)C(=O)O[C@H](C)C4)C(=O)c2c(cc3c(c2O)C(=O)O[C@H](C)C3)C1=O | inactive | inactive | inactive | inactive | inactive |  | inactive | inactive | inactive | inactive | inactive [at 15.4 µM] | inactive | inactive | inactive | inactive | inactive | 
CC[C@H]1CN2CCc3c([nH]c4cccc(OC)c34)[C@@H]2C[C@@H]1/C(=C\OC)C(=O)OC | inactive | inactive | inactive | inactive | inactive | inactive | inactive | inactive | inactive | inactive | inactive | inactive | inactive | inactive | inactive |  | 
CCC(=O)N[C@@H](C[C@H](C)C(Cl)(Cl)Cl)C(=O)N1C(=O)C=C(OC)[C@@H]1C[C@H](C)C(Cl)Cl | inactive | inactive | inactive | inactive | inactive | inactive | inactive | inactive | inactive | inactive |  | inactive | inactive | inactive | inactive |  | 
CC[C@@H]1CN2CCC3(Nc4cccc(OC)c4C3=O)[C@@H]2C[C@@H]1/C(=C\OC)C(=O)OC (stereo partly drawn) | inactive | inactive | inactive | inactive | inactive | inactive | inactive | inactive | inactive | inactive | inactive | inactive | inactive | inactive | inactive | inactive | 
COc1ccc([C@@H]2CC(=O)c3c(cc(O)c(C/C=C(\C)CCC=C(C)C)c3O)O2)cc1 |  |  |  |  |  |  |  |  |  |  |  |  |  |  |  |  | -26.8% [at 9.14 µM] (inactive)
C/C(=C\[C@H](C)C(=O)C[C@H](O)CC1CC(=O)NC(=O)C1)[C@@H]1OC(=O)/C=C/CC/C=C/C=C/[C@@H]1C | inactive | inactive | inactive | inactive | inactive | inactive | 0.264 µM (active) | inactive | inactive | inactive | inactive |  | inactive | inactive | inactive |  | 
C=C(C)[C@H]1C(=O)c2c3c(cc4c5c(n1c24)[C@@]1(C)[C@@H](CC[C@H]2[C@](C)(/C=C/C=C(\C)C(=O)O)[C@@H](O)CC[C@@]21C)C5)C1=CC(C)(C)OC(C)(C)[C@H]1[C@@H]3O |  | inactive |  | inactive |  | inactive | inactive | inactive |  | inactive | inactive | 13.7 µM (active) | inactive |  |  |  | 
C/C=C/[C@@H]1[C@H]2C[C@@H](C)CC[C@@H]2C(C)=C[C@H]1C(=O)c1c(O)c(-c2ccc(O)cc2)c[nH]c1=O | inactive | inactive | inactive | inactive | inactive | inactive | inactive | inactive | inactive | inactive | inactive | inactive | inactive | inactive | inactive |  | 
CC[C@@H]1CN2CCc3c([nH]c4cccc(OC)c34)[C@@H]2C[C@@H]1/C(=C\OC)C(=O)OC | inactive | inactive | inactive | inactive | inactive | inactive |  | inactive | inactive | inactive | inactive | inactive | inactive | inactive | inactive | inactive | 
CCCCC1CC[C@H]2CCCC(CCC)N12 (stereo partly drawn) | inactive | inactive | inactive | inactive | inactive | inactive | inactive | inactive | inactive | inactive | inactive | inactive | inactive | inactive | inactive | inactive | 
C[C@]12CC(O)C3[C@@H](CCC4C[C@@H](O)CC[C@@]43CO)[C@@]1(O)CC[C@@H]2C1=CC(=O)OC1 (stereo partly drawn) | inactive | inactive | inactive | inactive | inactive | inactive | 14.8 µM (active) | inactive | inactive | inactive | inactive | inactive | inactive | inactive | inactive |  | 
